# In PubChem BioAssay (EPA / NIEHS):
# “And” between values parts separate entries of the source, which are not always exact repeats. Equal values may be shown once. A structure can be active in one record and inactive in another. The source made the active and inactive calls. How the source made its calls: active means hit-call score of the fitted dose curve at least 0.9, where 1 is the maximum; inactive means score below 0.9.
# How the values were obtained:
# [1] = read-out: Tissue Factor, F3 (gene 2152); experiment: BSK_CASM3C_TissueFactor: BioMAP Diversity Plus: CASM3C Assay for Tissue Factor Biomarker Activity (AID 2283052); settings: primary human coronary artery smooth muscle cells; actives raise or lower the signal;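 further: cell surface tissue factor protein level read by ELISA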
# [2] = read-out: Interferon-gamma inducible Protein 10 (IP10), CXCL10 (gene 3627); experiment: BSK_hDFCGF_IP10: BioMAP Diversity Plus: hDFCGF Assay for Interferon-gamma inducible Protein 10 (IP10) Biomarker Activity (AID 2283053); settings: primary human foreskin fibroblasts; actives raise or lower the signal
# Outline: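 Primary human foreskin fibroblasts exposed to chemicals for 24 h. IP-10 measured by ELISA; changes fitted bidirectionally against DMSO baseline.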
# [3] = read-out: Urokinase-type plasminogen activator receptor (uPAR), PLAUR (gene 5329); experiment: BSK_CASM3C_uPAR: BioMAP Diversity Plus: CASM3C Assay for Urokinase-type plasminogen activator receptor (uPAR) Biomarker Activity (AID 2283054); settings: primary human coronary artery smooth muscle cells; actives raise or lower the signal;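 further: cell-surface uPAR protein level quantified by ELISA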
# [4] = read-out: Vascular cell adhesion molecule 1 (VCAM1), VCAM1 (gene 7412); experiment: BSK_CASM3C_VCAM1: BioMAP Diversity Plus: CASM3C Assay for Vascular cell adhesion molecule 1 (VCAM1) Biomarker Activity (AID 2283055); settings: primary human coronary artery smooth muscle cells; actives raise or lower the signal;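 further: VCAM-1 protein level quantified by ELISA on the cells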
# [5] = read-out: Collagen III, COL3A1 (gene 1281); experiment: BSK_hDFCGF_CollagenIII: BioMAP Diversity Plus: hDFCGF Assay for Collagen III Biomarker Activity (AID 2283056); settings: primary human foreskin fibroblasts; actives raise or lower the signal
# Outline: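 Human foreskin fibroblast primary cultures sampled 24 h after dosing; Collagen III quantified by ELISA. Signal fitted bidirectionally against DMSO baseline.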
# [6] = read-out: Epidermal growth factor receptor (EGFR), EGFR (gene 1956); experiment: BSK_hDFCGF_EGFR: BioMAP Diversity Plus: hDFCGF Assay for Epidermal growth factor receptor (EGFR) Biomarker Activity (AID 2283057); settings: primary human foreskin fibroblasts; actives raise or lower the signal
# Outline: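 Primary human foreskin fibroblasts (hDFCGF system), sampled 24 h after dosing; EGFR quantified by ELISA. Bidirectional fit relative to DMSO baseline; SRB total-protein staining in parallel cultures for cytotoxicity.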
# [7] = read-out: Interleukin-8 (IL8), CXCL8 (gene 3576); experiment: BSK_hDFCGF_IL8: BioMAP Diversity Plus: hDFCGF Assay for Interleukin-8 (IL8) Biomarker Activity (AID 2283058); settings: primary human foreskin fibroblasts; actives raise or lower the signal
# Outline: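 Primary human foreskin fibroblasts (hDFCGF system) dosed with chemical; IL-8 measured by ELISA 24 hours later. Bidirectional curve fitting relative to DMSO baseline; cytotoxicity tracked in parallel cultures by SRB total protein staining.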
# [8] = BSK_hDFCGF_Proliferation: Cell Proliferation Assessment in the BioMAP Diversity Plus: hDFCGF Assay (AID 2283059); settings: primary human foreskin fibroblasts;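 further: curves fitted for both rise and fall of signal versus DMSO baseline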
# Outline: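 Steps: dose primary human dermal fibroblasts (foreskin); […] fix in 10% TCA; stain with 0.1% SRB; read 560 nm; fit gain or loss of signal against DMSO.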
# [9] = read-out: Macrophage colony-stimulating factor (MCSF), CSF1 (gene 1435); experiment: BSK_hDFCGF_MCSF: BioMAP Diversity Plus: hDFCGF Assay for Macrophage colony-stimulating factor (MCSF) Biomarker Activity (AID 2283060); settings: primary human foreskin fibroblasts; actives raise or lower the signal
# Outline: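 Human foreskin fibroblast primary cultures; M-CSF measured by ELISA 24 hours after chemical dosing. Bidirectional fitting relative to DMSO, with overt cytotoxicity tracked by parallel SRB total-protein staining (0.1% SRB, 10% TCA fixation, 560 nm).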
# [10] = BSK_hDFCGF_SRB: Viability Assessment in the BioMAP Diversity Plus: hDFCGF Assay (AID 2283061); settings: primary human foreskin fibroblasts;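 further: cells exposed to compound for 24 h before the read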
# Outline: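 Human foreskin fibroblasts in 96-well plates were treated 24 h. Total protein was measured by 0.1% SRB staining after 10% TCA fixation, read at 560 nm. Data were fitted bidirectionally against DMSO.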
# [11] = read-out: Monokine induced gamma interferon (MIG), CXCL9 (gene 4283); experiment: BSK_hDFCGF_MIG: BioMAP Diversity Plus: hDFCGF Assay for Monokine induced gamma interferon (MIG) Biomarker Activity (AID 2283063); settings: primary human foreskin fibroblasts; actives raise or lower the signal
# Outline: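 MIG/CXCL9 measured by ELISA 24 h after dosing primary human skin fibroblasts. Activity fitted in both directions against DMSO controls. Cytotoxicity was checked in parallel cultures by SRB staining read at 560 nm.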
# [12] = read-out: Matrix Metallopeptidase 1 (MMP1), MMP1 (gene 4312); experiment: BSK_hDFCGF_MMP1: BioMAP Diversity Plus: hDFCGF Assay for Matrix Metallopeptidase 1 (MMP1) Biomarker Activity (AID 2283064); settings: primary human foreskin fibroblasts; actives raise or lower the signal
# Outline: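 Primary human foreskin fibroblasts in the hDFCGF system were dosed with test chemical, and MMP1 was measured by ELISA 24 h later. Values come from bidirectional curve fitting against the DMSO baseline.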
# [13] = read-out: Vascular cell adhesion molecule 1 (VCAM1), VCAM1 (gene 7412); experiment: BSK_hDFCGF_VCAM1: BioMAP Diversity Plus: hDFCGF Assay for Vascular cell adhesion molecule 1 (VCAM1) Biomarker Activity (AID 2283065); settings: primary human foreskin fibroblasts; actives raise or lower the signal;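 on AC50: VCAM-1 protein level quantified by ELISA after 24 h chemical exposure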
# Outline: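 Human foreskin fibroblast primary cells dosed with chemical, VCAM-1 measured by ELISA at 24 h. Bidirectional curve fitting relative to DMSO as negative control/baseline.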
# [14] = read-out: Plasminogen activator inhibitor-1 (PAI1), SERPINE1 (gene 5054); experiment: BSK_hDFCGF_PAI1: BioMAP Diversity Plus: hDFCGF Assay for Plasminogen activator inhibitor-1 (PAI1) Biomarker Activity (AID 2283066); settings: primary human foreskin fibroblasts; actives raise or lower the signal
# Outline: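 Human foreskin fibroblast primary cells, 24 h chemical exposure; PAI-1 measured by ELISA. Bidirectional fitting relative to DMSO; parallel cultures stained with SRB for total protein to flag overt cytotoxicity.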
# [15] = read-out: Intercellular Adhesion Molecule 1 (ICAM1), ICAM1 (gene 3383); experiment: BSK_KF3CT_ICAM1: BioMAP Diversity Plus: KF3CT Assay for Intercellular Adhesion Molecule 1 (ICAM1) Biomarker Activity (AID 2283067); settings: primary human keratinocytes with fibroblasts; actives raise or lower the signal
# Outline: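 Human keratinocyte–foreskin fibroblast co-culture was treated for 24 h. Cell-surface ICAM-1 was quantified by ELISA, fitted bidirectionally relative to DMSO. Cytotoxicity was checked in parallel cultures by SRB total-protein staining.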
# [16] = read-out: Interferon-gamma inducible Protein 10 (IP10), CXCL10 (gene 3627); experiment: BSK_KF3CT_IP10: BioMAP Diversity Plus: KF3CT Assay for Interferon-gamma inducible Protein 10 (IP10) Biomarker Activity (AID 2283068); settings: primary human keratinocytes with fibroblasts; actives raise or lower the signal
# Outline: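 KF3CT co-culture (keratinocytes + foreskin fibroblasts), 24 h compound, IP-10 by ELISA; bidirectional fit vs DMSO baseline.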
# [17] = BSK_KF3CT_SRB: Viability Assessment in the BioMAP Diversity Plus: KF3CT Assay (AID 2283069); settings: primary human keratinocytes with fibroblasts;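 further: total protein by sulforhodamine B staining as a cytotoxicity measure; read 24 h after compound addition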
# Outline: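 Human primary keratinocyte plus foreskin fibroblast co-culture exposed to chemicals for 24 h. Total protein measured by 0.1% sulforhodamine B staining after 10% TCA fixation, read at 560 nm; bidirectional fitting versus DMSO baseline.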
# [18] = read-out: Interleukin-1 alpha (IL1a), IL1A (gene 3552); experiment: BSK_KF3CT_IL1a: BioMAP Diversity Plus: KF3CT Assay for Interleukin-1 alpha (IL1a) Biomarker Activity (AID 2283070); settings: primary human keratinocytes with fibroblasts; actives raise or lower the signal
# Outline: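 Human keratinocyte plus foreskin fibroblast primary co-culture, sampled 24 h after chemical dosing. IL-1a measured by ELISA; responses fitted bidirectionally against DMSO baseline (negative control), so gain or loss of signal both count.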
# [19] = read-out: TIMP metallopeptidase inhibitor 2 (TIMP2), TIMP2 (gene 7077); experiment: BSK_KF3CT_TIMP2: BioMAP Diversity Plus: KF3CT Assay for TIMP metallopeptidase inhibitor 2 (TIMP2) Biomarker Activity (AID 2283071); settings: primary human keratinocytes with fibroblasts; actives raise or lower the signal
# Outline: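 Co-culture of human primary keratinocytes and foreskin fibroblasts, measured 24 h after chemical dosing. TIMP-2 quantified by ELISA and fitted in both directions relative to DMSO. Cytotoxicity checked in parallel cultures by SRB total-protein staining.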
# [20] = read-out: TIMP metallopeptidase inhibitor 1 (TIMP1), TIMP1 (gene 7076); experiment: BSK_hDFCGF_TIMP1: BioMAP Diversity Plus: hDFCGF Assay for TIMP metallopeptidase inhibitor 1 (TIMP1) Biomarker Activity (AID 2283062); settings: primary human foreskin fibroblasts; actives raise or lower the signal
# Outline: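 Human foreskin fibroblast primary cultures dosed for 24 h; secreted/surface TIMP-1 quantified by ELISA. Bidirectional curve fitting against DMSO baseline; cytotoxicity tracked in parallel cultures by SRB total-protein staining.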
structure (smiles),measurement,setting,value
C=C(C)C(=O)OCCOCCOCCOC(=O)C(=C)C,outcome,[1],inactive
same,outcome,[2],inactive
same,outcome,[3],inactive
same,outcome,[4],inactive
same,outcome,[5],inactive
same,outcome,[6],inactive
same,outcome,[7],inactive
same,outcome,[8],inactive
same,AC50,[9],0.0819 µM (active)
same,outcome,[10],inactive
same,outcome,[11],inactive
same,outcome,[12],inactive
same,outcome,[13],inactive
same,AC50,[14],0.0518 µM (active)
same,outcome,[15],inactive
same,outcome,[16],inactive
same,outcome,[17],inactive
same,AC50,[18],41 nM (active)
same,outcome,[19],inactive
CCOC(=O)C(C#N)=C(c1ccccc1)c1ccccc1,outcome,[1],inactive
same,outcome,[2],inactive
same,outcome,[3],inactive
same,outcome,[4],inactive
same,AC50,[5],29.7 µM (active) and 21.9 µM (active)
same,outcome,[6],inactive
same,outcome,[7],inactive
same,AC50,[8],29.5 µM (active)
same,outcome,[8],inactive
same,AC50,[9],23.3 µM (active)
same,outcome,[9],inactive
same,outcome,[10],inactive
same,outcome,[11],inactive
same,outcome,[12],inactive
same,AC50,[13],14.6 µM (active)
same,outcome,[13],inactive
same,outcome,[14],inactive
same,outcome,[15],inactive
same,outcome,[16],inactive
same,outcome,[17],inactive
same,outcome,[18],inactive
same,outcome,[19],inactive
CC(C=O)Cc1ccc(C(C)(C)C)cc1 (centres undefined),AC50,[1],20 µM (active)
same,outcome,[2],inactive
same,AC50,[3],33.7 µM (active)
same,AC50,[4],27.3 µM (active)
same,outcome,[5],inactive
same,AC50,[6],32.1 µM (active)
same,outcome,[7],inactive
same,AC50,[8],29.1 µM (active)
same,AC50,[9],29.5 µM (active)
same,AC50,[10],35.5 µM (active)
same,outcome,[11],inactive
same,outcome,[12],inactive
same,outcome,[13],inactive
same,AC50,[14],27.4 µM (active)
same,outcome,[15],inactive
same,outcome,[16],inactive
same,outcome,[17],inactive
same,outcome,[18],inactive
same,AC50,[19],32.4 µM (active)
CSCCC=O,outcome,[1],inactive
same,outcome,[2],inactive
same,outcome,[3],inactive
same,outcome,[4],inactive
same,outcome,[5],inactive
same,outcome,[6],inactive
same,outcome,[7],inactive
same,outcome,[8],inactive
same,outcome,[9],inactive
same,outcome,[10],inactive
same,outcome,[11],inactive
same,outcome,[12],inactive
same,outcome,[13],inactive
same,outcome,[14],inactive
same,outcome,[15],inactive
same,outcome,[16],inactive
same,outcome,[17],inactive
same,outcome,[18],inactive
same,outcome,[19],inactive
CC1(C)CCC[C@]2(C)[C@H]3CCO[C@]3(C)CC[C@@H]12,AC50,[1],1.65 µM (active)
same,outcome,[1],inactive
same,AC50,[2],36.5 µM (active) and 37.9 µM (active)
same,AC50,[3],34 µM (active) and 31.4 µM (active)
same,AC50,[4],34.1 µM (active) and 33.7 µM (active)
same,AC50,[5],31.4 µM (active) and 30.6 µM (active)
same,AC50,[6],32 µM (active) and 33 µM (active)
same,AC50,[7],37.9 µM (active) and 35.9 µM (active)
same,AC50,[8],12.1 µM (active) and 30.5 µM (active)
same,AC50,[9],36.6 µM (active) and 30.8 µM (active)
same,AC50,[10],33.8 µM (active) and 36.4 µM (active)
same,AC50,[11],34.5 µM (active) and 36.6 µM (active)
same,AC50,[12],35 µM (active) and 36 µM (active)
same,AC50,[13],38.1 µM (active) and 33.9 µM (active)
same,AC50,[14],37.2 µM (active) and 31.1 µM (active)
same,AC50,[15],37.1 µM (active) and 38.1 µM (active)
same,AC50,[16],37.5 µM (active) and 33.9 µM (active)
same,AC50,[17],33.4 µM (active) and 36.8 µM (active)
same,AC50,[18],34.4 µM (active) and 38.9 µM (active)
same,AC50,[19],33.1 µM (active) and 33.9 µM (active)
CC(=O)C1(C)CC2=C(CCCC2(C)C)CC1C (centres undefined),AC50,[1],11.6 µM (active)
same,AC50,[2],13.8 µM (active)
same,AC50,[3],12.3 µM (active)
same,AC50,[4],11.4 µM (active)
same,AC50,[5],10.5 µM (active)
same,AC50,[6],6.8 µM (active)
same,AC50,[7],31.7 µM (active)
same,AC50,[8],10.6 µM (active)
same,AC50,[9],10.9 µM (active)
same,AC50,[10],11.2 µM (active)
same,AC50,[20],12 µM (active)
same,AC50,[11],14.2 µM (active)
same,AC50,[12],12.8 µM (active)
same,AC50,[13],9.73 µM (active)
same,AC50,[14],11.8 µM (active)
same,AC50,[15],12.3 µM (active)
same,AC50,[16],11.2 µM (active)
same,AC50,[17],10.2 µM (active)
same,AC50,[18],13100 nM (active)
same,AC50,[19],5.63 µM (active)
